PubChem BioAssay (NCI)
The panel holds about 83,000 compounds, 20% with a hit somewhere; the sample as a whole holds those more often.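 Interpretation: 100, growth as untreated; towards 0, rising growth inhibition; 0, no net growth; 0 to -100, cell death. Compounds scoring below 10 were considered active.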 The source made the active and inactive calls.

These compounds were tested on SR leukemia (assay: NCI-60 one-dose screen, 48 h (100 = growth as untreated, 0 = no growth, -100 = all killed)). Conditions: 10 µM unless noted.
Protocol: Growth inhibition of the SR human tumor cell line is measured as a screen for anti-cancer activity. Cells are grown in 96 well plates and exposed to the test compound for 48 hours. Compounds are tested at a single concentration, which is 10^-5 M for most compounds. The reported endpoint is percent growth (GI% or GIPRCNT), where numbers from 0 - 100% represent growth inhibition, and numbers from -100% - 0 represent cell death. For example, a value of 40 represents 60% growth inhibition. A value of 0 means no net growth occurred over the course of the experiment. A value of -40 indicates 40% of cells at the beginning of the experiment died by the end of the experiment. A value of -100 means all cells are dead at the end of the experiment.
NCI-60 Human Tumor Cell Lines Screen was performed using the standard one-dose NCI protocol, which is described in more detail at https://dtp.cancer.gov/discovery_development/nci-60/default.htm.
Compounds with GIPRCNT values below 10 were considered active. Activity score was based on GIPRCNT using the following formula: […]
Score is 0 for GIPRCNT values of 100 or above, 50 for GIPRCNT values of 0, and 100 for GIPRCNT values of -100.

| Compound | growth |
| --- | --- |
| COc1ccc(S(=O)(=O)Nc2cc(/C=C\c3cc(OC)c(OC)c(OC)c3)cc(OC)c2OC)cc1OC | 20% (inactive) |
| CCC1CCc2nc3sc(C(=O)Nc4ccccc4F)c(N)c3cc2C1 (stereo not given) | 16.8% (inactive) |
| O=S(=O)(NCCCNc1nccc(-c2c(-c3ccc(O)cc3)nc3sccn23)n1)c1ccc(F)cc1 | 3.07% (active) |
| C=C1C(=O)O[C@H]2[C@H]1CC/C(Cn1cc(-c3ccsc3)nn1)=C\CC[C@@]1(C)O[C@@H]21 | 3.37% (active) |
| O=C1CCCCN1CCCCC#Cc1ccccc1C#Cc1ccc([N+](=O)[O-])cc1 | 18.1% (inactive) |
| CCNc1nc(N2CC(=O)Nc3cc(OC)ccc32)c2ccccc2n1 | 24.3% (inactive) |
| O=S=Nc1ccc([N+](=O)[O-])cc1 | 90.3% (inactive) |
| CC/C(=C(\c1ccc(O)cc1)c1ccc(OCCN(C)CCN(C)C(=O)CCC(=O)c2c(C)[nH]c(/C=C3\N=C(c4ccc[nH]4)C=C3OC)c2C)cc1)c1ccccc1 | 58.6% (inactive) |
| COc1ccc(C2CC(=O)Nc3c2c(C)nn3-c2nc3ccccc3[nH]2)cc1OC (stereo not given) | 32.8% (inactive) |
| C=C1C(=O)O[C@H]2[C@H]1CC/C(COC(=O)NCc1cc(OC)c(OC)c(OC)c1)=C\CC[C@@]1(C)O[C@@H]21 | 4.5% (active) |
| CCC1CCc2nc3sc(C(=O)Nc4cccc(C)c4)c(N)c3cc2C1 (stereo not given) | 11% (inactive) |
| CCN(Cc1ccccc1)c1ccc(SC#N)cc1 | -9.48% (active) |
| Nc1c(C(=O)Nc2cccc(C(F)(F)F)c2)sc2nc3c(cc12)C(O)CCC3 (stereo not given) | 24% (inactive) |
| OCc1c(-c2ccccc2)nc2sccn12 | 103% (inactive) |
| O=C(O)C(=Cc1c2ccccc2cc2ccccc12)C(=O)O | 102% (inactive) |
| Cc1sc2nc(CSc3nnc(-c4ccco4)o3)[nH]c(=O)c2c1C | 56.6% (inactive) |
| COc1ccc(/C=C/C(=O)c2ccc(B(O)O)cc2)cc1O | 19.6% (inactive) |
| C=CCN=C1NC(=O)/C(=C/c2cc(C(C)(C)C)c(O)c(C(C)(C)C)c2)S1 | 32.9% (inactive) |
| Cc1ccc(Oc2nc3ccccc3cc2-c2nnc(Cn3c(COc4ccccc4)nc4ccccc43)o2)cc1 | -7.62% (active) |
| CC/C=C\C/C=C\C[C@H](O)C/C=C1/C(=O)C=C[C@H]1C/C=C\CCC(=O)OC | 7.38% [8.25 µM] (active) |

| Compound | growth |
| --- | --- |
| O=C(Nc1ccc(I)cc1)c1cccc([N+](=O)[O-])c1O | 31.6% (inactive) |
| c1ccc2nc(-c3ccc4ccccc4n3)ccc2c1 | 86.8% (inactive) |
| Cc1c(C(=O)NCc2ccccc2)[n+](=O)c2cc(F)ccc2n1[O-] | 70.6% (inactive) |
| O=c1[nH]c(-c2cn(-c3ccc(Cl)cc3)nn2)nc2ccccc12 | 80.4% (inactive) |
| CCCCCCCCCCCCCCCCCCOc1cccc(CCOP(=O)(O)OCC[N+](C)(C)C)c1 | 58.6% (inactive) |
| CC(C)[C@H](CO)Nc1nc(Nc2ccc(C(=O)NCCNS(=O)(=O)c3cccc4c(N(C)C)cccc34)c(Cl)c2)c2ncn(C(C)C)c2n1 | -10.7% (active) |
| CC(C)CCN(CCCNc1c2c(nc3ccccc13)CCCC2)CCC(C)C | 5.77% (active) |
| CC/C=C\C/C=C\C[C@H]1C/C=C2/C(=O)C=C[C@H]2C/C=C\CCC(=O)O1 | 4.9% (active) |
| Cc1cc(C)c(S(=O)(=O)N2CCN(c3cc4c(cc3F)c(=O)c(C(=O)O)cn4C3CC3)CC2)c(C)c1 | 39.1% (inactive) |
| CCOC(=O)C1=C(CSC(=S)N(C2CCCCC2)C2CCCCC2)N(C)C(=O)NC1c1ccccc1 (stereo not given) | 29.9% (inactive) |
| COc1ccc(/C=C/c2nc(N3CCOCC3)c3nc(Cl)c(Cl)cc3n2)cc1OC | 83.3% (inactive) |
| COc1ccc(/C=C\c2cc(OC)c(OC)c(OC)c2)c(NS(=O)(=O)c2ccc(C(C)(C)C)cc2)c1O | 16.4% (inactive) |
| COc1ncc(-c2ccc3ncnc(Nc4cccc(Cl)c4)c3c2)cc1NS(=O)(=O)C1CC1 | 46.9% (inactive) |
| COc1ccc(NC(=S)/N=c2\oc3c(OC)cccc3cc2-c2cc3ccccc3[nH]2)cc1 | 103% (inactive) |
| O=S(=O)(O)CCl | 84.9% (inactive) |
| Nc1c(C(=O)Nc2ccccc2)sc2nc3c(cc12)CCC3 | 39.6% (inactive) |
| C=C1C(=O)O[C@H]2[C@H]1CC/C(COC(=O)NCCc1cccc(OC)c1)=C\CC[C@@]1(C)O[C@@H]21 | 0.839% (active) |
| CCCCCCCC/C=C\CCCCCCCCOc1ccccc1CCOP(=O)(O)OCC[N+](C)(C)C | 42.4% (inactive) |
| O=C(Nc1cc(C(F)(F)F)cc(C(F)(F)F)c1)Nc1ccc(OCc2nnc(-c3ccc(Cl)cc3)o2)c(F)c1 | 0.985% (active) |
| C/C1=C\CCC2(C)OC2CC2CCC(C)(O)C(CC1)C2(C)C (stereo not given) | 92.4% (inactive) |
